The values that follow come from PubChem BioAssay.

For assay [1], the system named is Plasmodium falciparum Sir2 (PF13_0152, Sir2A). Put plainly: Plasmodium falciparum Sir2A binding compounds – biochemical, small-molecule microarray, 635 nm fluorescence, primary screen (AID 1098).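 Note: score merges spot fluorescence intensity with its signal-to-noise ratio.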 The following applies: fluorescence 635 nm, higher = more signal.
Assay [2] can be described thus: probe aDKK1 binding to arrayed compounds – biochemical, biotinylated probe, 635/667 nm fluorescence, primary screen (AID 1099).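 Note: score merges 667nm spot fluorescence with signal to noise across triplicate slides.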 The settings on record: small-molecule microarray, higher = more signal.
A short description of assay [3]: probe aCHRDL2 binding to arrayed compounds – biochemical, biotinylated probe, 635/667 nm fluorescence, primary screen (AID 1100). The following applies: small-molecule microarray, higher = more signal.
The nature of assay [4]: change in splice reporter luminescence, either direction, cell-based, HEK293, spliceosome inhibition project, primary screen (AID 1101).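 Note: HEK293 cells carrying a splicing-competent luciferase reporter gene; test concentration not given here.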 The following applies: HEK293 splicing luciferase reporter, 24 h, higher = more signal, called active from +8 up or from −8 down.
Assay [5] addresses Fibroblast growth factor 10 (Homo sapiens) (UniProt O15520). Put plainly: compounds binding fibroblast growth factor 10 – biochemical, small-molecule microarray, 635 nm fluorescence, primary screen (AID 1102). The following applies: FGF10 binding, fluorescence 635 nm, higher = more signal.
The subject of assay [6] is glycogen synthase kinase-3 (GSK3A per assay name; protocol says GSK3B). Put plainly: compounds binding glycogen synthase kinase-3 – biochemical, small-molecule microarray, 635 nm fluorescence, GSK3A, primary screen (AID 1103). Note: the record names both GSK3A and GSK3B. The following applies: fluorescence 635 nm, higher = more signal.
For assay [7], the target named is Epidermal growth factor receptor (Homo sapiens) (UniProt P00533). The assay can be described thus: compounds binding epidermal growth factor receptor – biochemical, small-molecule microarray, 635 nm fluorescence, primary screen (AID 1104).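 Note: score merges 667 nm emission intensity with spot signal to noise over triplicate slides.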 The settings on record: EGFR binding, higher = more signal.
Epidermal growth factor receptor (Homo sapiens), sequence (P00533 whole entry, looked up): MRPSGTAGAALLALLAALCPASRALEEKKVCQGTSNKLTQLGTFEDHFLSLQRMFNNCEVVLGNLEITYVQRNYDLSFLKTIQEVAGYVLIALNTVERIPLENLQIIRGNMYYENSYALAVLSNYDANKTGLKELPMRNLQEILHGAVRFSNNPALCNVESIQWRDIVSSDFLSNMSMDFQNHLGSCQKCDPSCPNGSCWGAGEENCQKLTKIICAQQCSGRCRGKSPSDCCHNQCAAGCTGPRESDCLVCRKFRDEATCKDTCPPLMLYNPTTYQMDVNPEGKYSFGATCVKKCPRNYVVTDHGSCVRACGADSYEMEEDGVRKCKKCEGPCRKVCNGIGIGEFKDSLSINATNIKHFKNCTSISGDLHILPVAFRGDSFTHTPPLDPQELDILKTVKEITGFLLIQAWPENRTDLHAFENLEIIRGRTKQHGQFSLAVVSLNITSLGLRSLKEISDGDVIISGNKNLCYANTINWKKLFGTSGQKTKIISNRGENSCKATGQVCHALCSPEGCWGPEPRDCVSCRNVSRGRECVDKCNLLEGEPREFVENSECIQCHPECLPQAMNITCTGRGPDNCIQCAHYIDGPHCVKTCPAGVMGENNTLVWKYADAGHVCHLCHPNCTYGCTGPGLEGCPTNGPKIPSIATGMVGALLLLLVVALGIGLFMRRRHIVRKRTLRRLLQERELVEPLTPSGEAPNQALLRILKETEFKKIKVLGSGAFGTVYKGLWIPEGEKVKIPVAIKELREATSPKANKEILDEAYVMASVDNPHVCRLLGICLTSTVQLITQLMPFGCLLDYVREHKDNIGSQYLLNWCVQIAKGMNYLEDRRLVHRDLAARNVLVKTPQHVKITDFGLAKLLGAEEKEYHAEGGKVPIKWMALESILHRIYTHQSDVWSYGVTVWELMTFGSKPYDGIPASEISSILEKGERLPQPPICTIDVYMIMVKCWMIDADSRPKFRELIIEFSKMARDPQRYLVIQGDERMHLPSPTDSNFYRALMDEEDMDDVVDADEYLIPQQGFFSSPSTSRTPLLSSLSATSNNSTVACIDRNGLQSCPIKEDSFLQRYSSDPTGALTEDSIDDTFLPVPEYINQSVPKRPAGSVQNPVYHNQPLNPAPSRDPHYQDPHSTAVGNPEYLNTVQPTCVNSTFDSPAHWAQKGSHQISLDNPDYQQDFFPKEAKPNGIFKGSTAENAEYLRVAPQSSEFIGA
Assay [8] concerns the target Follistatin-related protein 3 (Homo sapiens) (UniProt O95633). The assay can be described thus: compounds binding follistatin-related protein 3 – biochemical, small-molecule microarray, 635 nm fluorescence, primary screen (AID 1105).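 Note: score merges emission near 667 nm and signal to noise per printed spot across three slides.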 The following applies: FSTL3 binding, higher = more signal.
Assay [9] has as its target Dickkopf-related protein 1 (Homo sapiens) (UniProt O94907). Put plainly: small molecules binding DKK1 protein – biochemical, small-molecule microarray, 635 nm fluorescence scan, primary screen (AID 1106).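 Note: score merges emission near 667 nm with signal to noise over three replicate slides.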 The settings on record: higher = more signal.
Assay [10] deals with Inhibin beta A chain (activin A). Put plainly: small molecules binding activin A – biochemical, small-molecule microarray, 635 nm fluorescence scan, primary screen (AID 1107).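 Note: mouse activin A protein probed at 4.33 µg/mL on printed slides; score merges bound-protein fluorescence near 667 nm with spot signal-to-noise.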 The following applies: INHBA, higher = more signal.
In assay [11] the test system is Human papillomavirus type 1a protein E7 (residues 44-93). Put plainly: small molecules binding HPV E7 44-93 – biochemical, small-molecule microarray, residues 44-93, 635 nm fluorescence, primary screen (AID 1108).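 Note: E7 fragment applied at 1 µg/mL in TBST for 1 h at 4 C; score combines spot fluorescence with its signal to noise ratio.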 The following applies: fluorescence 635 nm, higher = more signal.
Assay [12] can be described thus: hepatitis C replication reporter changes, two-sided – Huh7 cells, luciferase reporter, HCV replication inhibitor project, primary screen (AID 1109).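 Note: huh7 hepatoma cells harbouring a luciferase neomycin HCV replicon reporter; luciferase luminescence as measure of HCV replicon replication; test concentration not given here.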 The settings on record: Huh7 HCV replicon luciferase reporter, 48 h; higher = more signal. In general terms: In a reporter assay the amount or activity of a reporter protein is the signal.
Assay [13] concerns the target Left-right determination factor 2 (Homo sapiens) (UniProt O00292). The assay can be described thus: small molecules binding LEFTY2 protein – biochemical, small-molecule microarray, 635 nm fluorescence scan, primary screen (AID 1110). The settings on record: higher = more signal.
For assay [14], the target named is Calmodulin-1 (Homo sapiens) (UniProt P0DP23). Put plainly: small molecules binding calmodulin-1 with EGTA – biochemical, small-molecule microarray, Cy5-labelled CALM1, profiling panel (AID 1111).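 Note: labelled calmodulin applied in Tris saline Tween buffer holding calcium plus EGTA and DTT.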 The settings on record: Cy5-CALM1 binding fluorescence, higher = more signal.
The target is the same in assay [15]. Put plainly: small molecules binding Ca-loaded calmodulin-1 – biochemical, small-molecule microarray, Cy5-labelled CALM1, plus calcium, artefact control for SMM control-protein annotation, profiling panel (AID 1112).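 Note: score merges spot fluorescence with signal to noise from triplicate slides.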 The following applies: Cy5-CALM1 binding fluorescence, higher = more signal.
Assay [16] can be described thus: probe aWnt5a binding to arrayed compounds – biochemical, biotinylated probe, 635/667 nm fluorescence, primary screen (AID 1113).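 Note: score merges 667 nm fluorescence intensity with signal-to-noise per printed feature.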 The settings on record: small-molecule microarray, higher = more signal.
A short description of assay [17]: probe aShh binding to arrayed compounds – biochemical, biotinylated probe, 635/667 nm fluorescence, primary screen (AID 1114).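 Note: probe is biotin-labelled aShh protein from a stem cell growth factor screen; measures binding of labelled protein to compounds printed on the slide; score merges feature fluorescence at 667 nm with signal-to-noise.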 The settings on record: small-molecule microarray, higher = more signal.
Assay [18] can be described thus: probe aNog binding to arrayed compounds – biochemical, biotinylated probe, 635/667 nm fluorescence, primary screen (AID 1115).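 Note: probe is biotinylated aNog protein used at 0.15 µg/mL for 1 h at 4 C; z-score combines 667 nm fluorescence of each spot with its signal to noise.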 The following applies: small-molecule microarray, higher = more signal.
The target of assay [19] is Torsin-1A-interacting protein 1 (Homo sapiens) (UniProt Q5JTV8). The assay can be described thus: compound microarray binding of lysate hLAP1 – cell lysate, small-molecule microarray, COS7 lysate, 635/667 nm fluorescence, primary screen (AID 1116). The settings on record: 635 nm fluorescence, higher = more signal.
Torsin-1A-interacting protein 1 (Homo sapiens), sequence (Q5JTV8 whole entry, looked up): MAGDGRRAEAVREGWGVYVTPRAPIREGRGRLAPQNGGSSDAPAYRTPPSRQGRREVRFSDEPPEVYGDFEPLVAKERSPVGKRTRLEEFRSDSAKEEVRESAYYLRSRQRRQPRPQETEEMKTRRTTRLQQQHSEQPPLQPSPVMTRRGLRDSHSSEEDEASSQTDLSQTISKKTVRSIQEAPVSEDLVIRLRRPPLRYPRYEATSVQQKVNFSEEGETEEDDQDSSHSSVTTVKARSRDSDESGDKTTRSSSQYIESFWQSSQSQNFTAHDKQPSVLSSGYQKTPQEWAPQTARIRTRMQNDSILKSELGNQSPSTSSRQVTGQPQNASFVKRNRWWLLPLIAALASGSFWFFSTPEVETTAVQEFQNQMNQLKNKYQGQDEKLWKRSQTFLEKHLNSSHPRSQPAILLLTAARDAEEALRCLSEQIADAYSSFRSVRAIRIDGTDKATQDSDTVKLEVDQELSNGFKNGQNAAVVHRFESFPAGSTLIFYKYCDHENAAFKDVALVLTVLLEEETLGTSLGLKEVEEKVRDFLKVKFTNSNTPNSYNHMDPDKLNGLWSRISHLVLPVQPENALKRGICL
Assay [20] has as its target Alpha-bungarotoxin (Bungarus multicinctus) (UniProt P60615). The assay can be described thus: compounds binding labelled alpha-BTX control protein – biochemical, small-molecule microarray, Alexa647 label, 635/667 nm fluorescence, artefact control for SMM control protein annotation, profiling panel (AID 1117). The following applies: alpha-BTX-A647 binding fluorescence, higher = more signal.

The source made the active and inactive calls.

Dickkopf-related protein 1 (Homo sapiens), sequence (O94907 whole entry, looked up): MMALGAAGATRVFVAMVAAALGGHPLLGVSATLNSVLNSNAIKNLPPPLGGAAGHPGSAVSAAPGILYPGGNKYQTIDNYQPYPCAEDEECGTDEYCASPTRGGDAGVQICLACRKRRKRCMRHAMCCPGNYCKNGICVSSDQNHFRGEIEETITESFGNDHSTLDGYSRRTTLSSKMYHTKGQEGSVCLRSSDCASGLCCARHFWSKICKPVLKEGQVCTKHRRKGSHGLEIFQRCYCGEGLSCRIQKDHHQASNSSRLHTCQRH
Fibroblast growth factor 10 (Homo sapiens), sequence (O15520 whole entry, looked up): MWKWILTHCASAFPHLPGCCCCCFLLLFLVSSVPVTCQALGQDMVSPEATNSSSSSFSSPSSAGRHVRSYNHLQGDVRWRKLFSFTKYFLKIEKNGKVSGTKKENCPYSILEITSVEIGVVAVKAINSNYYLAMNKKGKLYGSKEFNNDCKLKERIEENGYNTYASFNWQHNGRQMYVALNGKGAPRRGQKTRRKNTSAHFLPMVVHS
Left-right determination factor 2 (Homo sapiens), sequence (O00292 whole entry, looked up): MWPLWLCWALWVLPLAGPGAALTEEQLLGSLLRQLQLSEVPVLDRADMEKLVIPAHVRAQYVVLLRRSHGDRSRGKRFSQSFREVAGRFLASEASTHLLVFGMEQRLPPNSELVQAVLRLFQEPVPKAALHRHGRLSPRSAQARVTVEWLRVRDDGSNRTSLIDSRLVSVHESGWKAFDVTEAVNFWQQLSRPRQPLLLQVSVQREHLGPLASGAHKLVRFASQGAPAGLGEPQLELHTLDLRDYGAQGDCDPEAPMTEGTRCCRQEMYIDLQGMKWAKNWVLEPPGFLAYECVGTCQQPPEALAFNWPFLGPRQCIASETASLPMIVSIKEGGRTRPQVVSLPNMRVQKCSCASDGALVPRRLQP
Follistatin-related protein 3 (Homo sapiens), sequence (O95633 whole entry, looked up): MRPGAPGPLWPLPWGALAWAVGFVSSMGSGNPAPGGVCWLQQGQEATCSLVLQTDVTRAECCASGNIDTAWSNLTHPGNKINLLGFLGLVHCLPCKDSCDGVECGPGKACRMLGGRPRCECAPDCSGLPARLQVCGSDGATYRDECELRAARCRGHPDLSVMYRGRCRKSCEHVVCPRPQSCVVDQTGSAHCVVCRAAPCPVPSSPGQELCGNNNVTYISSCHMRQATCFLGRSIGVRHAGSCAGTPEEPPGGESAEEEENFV
Alpha-bungarotoxin (Bungarus multicinctus), sequence (P60615 whole entry, looked up): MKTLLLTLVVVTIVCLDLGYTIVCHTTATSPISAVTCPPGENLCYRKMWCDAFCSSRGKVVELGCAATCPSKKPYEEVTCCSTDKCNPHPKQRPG

In the case of `O=C1O[C@H](c2ccccc2)[C@H](c2ccccc2)N2[C@H]1[C@@H](C(=O)NC[C@H](O)c1ccccc1)[C@]1(C(=O)Nc3ccccc31)[C@H]2c1ccc(OCCO)cc1`, the composite z-score in assay [1] was 0.884; in [2], 0.569; in [3], 0.672; in assay [5], 0.745; in assay [6] it was 1.23; in [7] it was -0.0151. For the same molecule, the composite z-score in assay [8] worked out at 0.464; in assay [9], 0.289; in assay [10], 0.286; in assay [11] it was 1.38; in assay [13] it was 0.119; in [14], 0.475. Further, the composite z-score is 0.245 in assay [15]; -0.0882 in assay [16]; -0.167 in assay [17]; 0.0821 in [18]; 1.5 in [19]; 1.33 in [20]. Also, the figures for the z-score in assay [4] and in assay [12] were 0.985 (inactive) and -2.05, respectively.
On to `CC(C)C[C@@H]1NC(=O)[C@H]2C[C@@H](C(=O)NCCCCCCN)[C@@H](c3ccc(O)cc3)N2C1=O`, for which the composite z-score is 1.59 in [1]; 1.06 in assay [2]; 0.808 in [3]; 0.23 in assay [5]; 0.247 in [6]; 0.106 in assay [7]. Moreover, the composite z-score in assay [8] came to 0.69; in [9], 0.731; in assay [10], 1.23; in [11] it was 0.302; in assay [13] it was 0.057; in assay [14] it was 0.143. Moreover, the composite z-score in [15] was 0.307; in assay [16] it was 0.055; in assay [17], -0.214; in assay [18] it was 0.103; in [19] it was 1.13; in assay [20] it was 0.585. Moreover, the results for the z-score in assay [4] and in [12] were 0.823 (inactive) and 0.742, respectively.
`CC(C)(C)OC(=O)CC[C@]1(C(=O)O)N=C(c2ccc(OCCCO)cc2)O[C@H]1c1ccccc1N=[N+]=[N-]`: the composite z-score is 1.34 in [1]; 1.75 in [2]; 1.11 in assay [3]; 0.443 in assay [5]; 0.581 in assay [6]; -0.143 in assay [7]. Moreover, the composite z-score was 0.4 in [8]; 0.0608 in [9]; 0.977 in assay [10]; 0.148 in [11]; 0.101 in assay [13]; 1.84 in assay [14]. Besides, the composite z-score in [15] stood at 0.465; in assay [16] it was 0.38; in [17], 0.699; in [18], 2.34; in [19] it was 1.41; in assay [20] it was 1.42. Further, the z-score in [4] was 0.115 (inactive); in assay [12] it was 2.27.
On to `COc1ccc(CCN2C(=O)[C@@]3(Cc4ccccc42)c2ccccc2C(=O)N(Cc2ccccc2C(F)(F)F)[C@H]3c2ccc(CO)cc2)cc1`, for which the composite z-score in assay [1] was 0.516; in assay [2], -0.19; in [3], -0.537; in assay [5], 0.167; in [6], 0.441; in [7] it was 0.0283. In addition, the composite z-score in assay [8] was 0.425; in [9], 0.622; in assay [10] it was 0.717; in assay [11], 0.291; in [13], 0.0259; in assay [14], 0.238. The composite z-score in [15] was -0.839; in assay [16], -0.158; in [17], 0.0796; in assay [18], -0.258; in assay [19], 0.0645; in assay [20], 0.88. The z-score in assay [4] was -0.856 (inactive); in assay [12] it was -0.961.
With `Cc1ccc(S[C@]2(C(=O)NC3CC3)CC(=O)N(C3Cc4ccccc4C3)[C@@H]2c2ccc(CO)cc2)cc1`, the composite z-score was 1.65 in assay [1]; 0.245 in assay [2]; 0.806 in [3]; -0.451 in assay [5]; -0.15 in assay [6]; -0.876 in [7]. Besides, the composite z-score in assay [8] was -0.809; in assay [9], -1.02; in assay [10], -0.139; in assay [11], 1.27; in [13], -1.7; in assay [14], -0.0137. Besides, the composite z-score in [15] is 0.0662; in assay [16], -0.258; in assay [17], -0.154; in assay [18], 0.354; in [19] it was 0.439; in assay [20], -0.441. The z-score in [4] is -0.983 (inactive); in assay [12] it was -1.08.
As to `CCCCCC1=C2CNC(CCC)(C(=O)OC)C=C2C(C)C1=O` (stereo not given), the composite z-score in assay [1] is 0.0288; in assay [2], 0.719; in assay [3] it was 0.952; in assay [5], 0.439; in [6], -0.111; in assay [7], -0.576. The composite z-score in assay [8] was -0.435; in assay [9], -0.793; in assay [10], 1.14; in assay [11], 0.514; in assay [13], -0.477; in assay [14] it was 1.42. The composite z-score in assay [15] is 1.27; in [16], -0.0125; in assay [17], 0.811; in assay [18], 1.66; in assay [19], 0.997; in assay [20], 0.334. The z-score in [4] was 2.6 (inactive); in assay [12], -0.183.
With `[N-]=[N+]=Nc1ccccc1[C@H]1OC(c2ccc(OCCCO)cc2)=N[C@@]1(Cc1ccccc1)C(=O)O`, the composite z-score in assay [1] stood at 1.68; in assay [2], 0.292; in [3], 0.381; in assay [5], 0.875; in [6], 0.997; in assay [7], 0.0509. The composite z-score in [8] was 0.727; in assay [9], 0.293; in [10], 1.12; in assay [11], 1.46; in assay [13], -0.271; in [14], 0.577. For the same molecule, the composite z-score in assay [15] is -0.0461; in assay [16], 0.0375; in assay [17], 0.483; in assay [18], -0.0277; in assay [19], 0.826; in [20], 2.07. In addition, the z-score in assay [4] is -1.23 (inactive); in assay [12], 1.09.
`COC(=O)c1c(CC[C@@H](CO)NC(=O)N[C@@H](C)Cn2cc(C3(O)CCCCC3)nn2)oc(C(C)=O)c1C(=O)OC`: the composite z-score in assay [1] is 1.35; in assay [2] it was -0.0465; in assay [3] it was -0.481; in [5], 1.2; in [6] it was 1.25; in assay [7], 0.763. For the same molecule, the composite z-score is 1.27 in assay [8]; 0.892 in assay [9]; -0.216 in assay [10]; 0.921 in assay [11]; 0.703 in assay [13]; 0.685 in [14]. The composite z-score is -1.53 in assay [15]; -0.0556 in assay [16]; 0.0328 in assay [17]; -0.0211 in assay [18]; 0.666 in [19]; 0.431 in assay [20]. For the same molecule, the values for the z-score in assay [4] and in assay [12] were -2.26 (inactive) and -0.418, respectively.
